Rpn11 inh: Rpn11 (PSMD14) deubiquitinase inhibitors, primary screen, biochemical, fluorescence polarization, uHTS | human 26S proteasome, Ub4-pepOG fluorescence polarization; 20S core pre-blocked with epoxomicin | inhibition, % at 20 µM | hit rate 0.59% among 360,000;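 active means inhibition at 20 µM, scaled to each plate's controls, above about 33%, limit read from the data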
dFosB act: activators of delta FosB homodimer, primary screen, biochemical, fluorescence polarization, TAMRA-CDK5 oligo, single point; Protein FosB (Mus musculus), P13346; purified delta FosB; percent of positive-control signal above neutral wells; activation, % at 25 µM; hit rate 0.99% among 340,000; AID 493131, 2011;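 active means mean activation above about 17%, with every replicate also reaching it, limit read from the data, passing the limit was not always enough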
EBNA-1 inh: EBNA-1 DNA-binding inhibitors, primary screen, biochemical, fluorescence polarization; inhibition, % at 14.8 µM; hit rate 0.34% among 300,000; in the data active means inhibition above about 28%
GRIN3A LBD mod: binders of NR3A ligand-binding domain, primary screen, biophysical, differential scanning fluorimetry, uHTS. Glutamate receptor ionotropic, NMDA 3A (GRIN3A) ligand-binding domain. NR3A LBD differential scanning fluorimetry, Tm shift; 0% = protein alone, 100% = glycine-bound protein. Tm shift relative to glycine control, % at 25 µM. hit rate 2.5% among 340,000. AID 1259313, 2017;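 active means melting temperature shift of at least 10% of the positive control shift, at one fixed dose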
ZTA counter: ZTA (EBV) inhibition in EBNA-1 counter-screen; P03206; ZTA-DNA binding, fluorescence polarization; inhibition, % at 11 µM; hit rate 0.15% among 320,000; in the data active means inhibition above about 33%
Target sequence (P03206 whole entry, looked up): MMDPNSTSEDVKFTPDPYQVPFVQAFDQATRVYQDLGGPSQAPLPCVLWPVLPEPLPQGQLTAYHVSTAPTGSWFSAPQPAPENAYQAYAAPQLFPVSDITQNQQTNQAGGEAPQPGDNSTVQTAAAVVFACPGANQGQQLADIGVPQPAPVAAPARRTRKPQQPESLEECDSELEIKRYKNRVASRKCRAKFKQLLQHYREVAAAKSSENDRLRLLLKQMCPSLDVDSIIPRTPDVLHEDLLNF
TPT1 inh: Candida albicans TPT1 enzyme inhibitors, primary screen, biochemical, fluorescence polarization; recombinant caTPT1, FP RNA substrate dephosphorylation; inhibition, % at 5 µM; hit rate 0.81% among 300,000; AID 1962, 2009;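 active means inhibition above the mean of all tested compounds plus 3 SD, set per screening campaign, cut at about 24% in these data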;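 further: plate controls were DMSO alone for no effect and ferristatin control at 100 nM for full effect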
TPT1 inh confirm: Candida albicans TPT1 inhibitors, confirmation, biochemical, fluorescence polarization, triplicate; inhibition, % at 5 µM; hit rate 74% among 2,400; shares compounds with TPT1 inh; recombinant caTPT1, RNase T1 coupled;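 active means inhibition above the primary screen limit, the mean inhibition of all tested compounds plus 3 SD, cut at about 25% in these data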
RNase T1 counter: RNase T1 inhibitors, counter-screen for TPT1 inhibitor project, biochemical, fluorescence polarization | shares compounds with TPT1 inh | inhibition, % at 5 µM | RNase T1 cleavage, 1536-well | hit rate 83% among 2,400;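 active means inhibition above the solvent-only control well mean plus 3 SD, limit set per screening run, cut at about 23% in these data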;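 further: plate controls were DMSO wells with enzyme for no effect and wells without RNase T1 for full effect; inhibitors block cleavage so intact labeled substrate keeps polarization high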
Target sequence (P00651 whole entry, looked up): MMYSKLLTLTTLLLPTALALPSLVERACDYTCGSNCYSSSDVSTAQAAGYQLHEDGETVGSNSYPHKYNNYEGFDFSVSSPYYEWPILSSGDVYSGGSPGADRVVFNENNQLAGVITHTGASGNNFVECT
Numbers without * were called inactive; nt = no result shown. Compounds with a hit are over-represented: about 4.5% of the library has one in this group of screens.

SMILES	Rpn11 inh	dFosB act	EBNA-1 inh	GRIN3A LBD mod	ZTA counter	TPT1 inh	TPT1 inh confirm	RNase T1 counter
CCn1c(O)c(/C=N/NC(=O)c2ccncc2)c(=O)[nH]c1=S	12	10	-2	-2	-8	6	nt	nt
CN1C(=O)C(=Cc2ccc(N3CCCCCC3)o2)C(=O)N(C)C1=S	nt	-8	-5	-7	-6	140*	118*	122*
CC(C)N1CC=C(c2c[nH]c3ccccc23)CC1	-3	-5	-1	0	8	2	nt	nt
Cc1ccccc1N1C(=O)/C(=C/c2ccco2)C(=O)NC1=S	nt	nt	110*	nt	69*	80*	80*	14
O=C1NC(=O)N(c2cccc(Br)c2)C(=O)/C1=C/c1ccsc1	29	-6	-11	-22	-20	91*	70*	72*
Cc1ccc(N2C(=O)NC(=O)/C(=C/C=C/c3ccco3)C2=O)cc1	39	4	8	1	8	28*	35*	52*
COc1cc(/C=C2/C(=O)NC(=O)N(c3ccc(C)cc3)C2=O)cc(OC)c1OC	0	-19	14	2	1	7	nt	nt
CCC(=NCCc1ccccc1)c1c(O)n(C)c(=O)n(C)c1=O	-7	-4	-16	1	-8	2	nt	nt
N#Cc1c(/N=C/c2ccc(O)cc2O)sc2c1C1CCN2CC1	38	0	-11	-6	3	65*	106*	107*
Cc1ccccc1N1C(=O)NC(=O)/C(=C/c2ccc(N3CCOCC3)o2)C1=O	nt	-2	-6	0	-17	123*	136*	138*
CCCCn1c(=O)c(C=Nc2cc([N+](=O)[O-])ccc2OC)c(O)n(CCCCl)c1=O	14	-3	-16	-5	-11	74*	53*	67*
CC(C)(O)[C@@H]1[C@H]2OC(=O)[C@@H]1[C@]1(O)C[C@H]3O[C@]34C(=O)O[C@H]2[C@]14C (tested in a mixture with another compound)	nt	nt	3	nt	-17	-4	nt	nt
COc1ccc(-n2c(O)c(C=NCCCn3ccnc3)c(=O)[nH]c2=O)cc1	-4	6	9	0	4	-2	nt	nt
Cc1ccccc1N1C(=O)NC(=O)/C(=C\c2cc(Br)c(N3CCOCC3)o2)C1=O	nt	-3	-11	-6	-12	96*	141*	140*
O=c1c2ccccc2nc(/C=C/c2ccc(O)c(O)c2)n1-c1ccccc1	nt	-16	4	4	-6	46*	49*	57*
CC(C)(C)c1cc(C=C(C#N)C#N)cc(C(C)(C)C)c1O	39	-3	5	3	-15	61*	82*	90*
C=CCn1c(O)c(C=NCCN(C)C)c(=O)[nH]c1=O	16	3	-1	0	-14	30*	35*	45*
Cc1nccc2c1[nH]c1ccccc12	-11	6	-15	2	-5	-2	nt	nt
CCc1ccc(N2C(=O)NC(=O)/C(=C\C=C\c3ccco3)C2=O)cc1	nt	-20	8	-1	29	58*	51*	68*
COc1ccc(NP2(=O)OCC(C)(N)CO2)cc1 (stereo unspecified)	-3	2	nt	1	nt	nt	nt	nt
CC(C)CN1Cc2cc(-c3ccccc3)ccc2-n2nncc2C1	-7	nt	nt	nt	nt	nt	nt	nt
COC(=O)C1=C(c2ccccc2)C[C@@H]2CC[C@H]1N2C(=O)N1CCC(O)CC1	-1	-2	14	0	6	2	nt	nt
COc1cc(/C=C2\C(=O)NC(=O)N(c3ccc(C)cc3)C2=O)cc(OC)c1O	5	-1	5	1	8	31*	12	19
CC1(C)C2([N+](=O)[O-])CN3CC1([N+](=O)[O-])CN(C2)C3c1ccccn1 (stereo unspecified)	-2	-10	1	3	14	-3	nt	nt
COc1ccc(N=Nc2c(O)[nH]c(=S)[nH]c2=O)cc1	nt	-1	-3	1	-3	60*	55*	70*

Bioassay records from PubChem.
